For part of these data: Potency and affinity values are given separately. The source made the active and inactive calls. Unless noted, the rule behind the calls is not given here.
Target: Protein kinase 7 (PK7), Plasmodium falciparum 3D7 (PF3D7_0213400) (UniProt Q7YTF7)
Test: inhibition of Plasmodium PK7 catalytic activity – biochemical, TCAMS antimalarial set, Kinase-Glo luminescence (AID 1159587)
Conditions: recombinant PfPK7, Kinase-Glo ATP depletion luminescence

Sequence of Protein kinase 7 (PK7), Plasmodium falciparum 3D7 (PF3D7_0213400) (Q7YTF7 1-343): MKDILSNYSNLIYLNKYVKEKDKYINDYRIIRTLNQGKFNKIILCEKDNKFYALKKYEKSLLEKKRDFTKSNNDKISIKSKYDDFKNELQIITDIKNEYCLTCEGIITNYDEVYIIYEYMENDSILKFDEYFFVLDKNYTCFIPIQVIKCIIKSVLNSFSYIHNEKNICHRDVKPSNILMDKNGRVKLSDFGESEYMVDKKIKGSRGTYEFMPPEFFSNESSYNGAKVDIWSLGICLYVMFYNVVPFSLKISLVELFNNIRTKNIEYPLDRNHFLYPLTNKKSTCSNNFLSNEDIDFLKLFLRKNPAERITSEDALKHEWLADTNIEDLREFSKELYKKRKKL

outcome, inactive:
CC(C)c1ccc(CN(C)CCCCNC(=O)c2ccc(NC(=O)c3ccc(Cl)cc3)cc2)cc1, CC(C)n1c(C2CCN(CC3CCN(C(=O)/C=C/c4ccc(Cl)c(Cl)c4)CC3)CC2)nc2ccccc21, Cn1nc(C(F)(F)F)c(-c2ccc(F)cc2)c1NC(=O)Nc1ccc(F)cc1F, COc1cccc2sc(N3CCN(C(=O)c4ccc([N+](=O)[O-])o4)CC3)nc12, COc1ccc2nccc(NC(=O)CNCc3ccc(-c4ccccc4)cc3)c2c1, O=C(Nc1ccc(Cn2ncc(N3CCCNCC3)c(Cl)c2=O)cc1)Nc1cc(Cl)cc(Cl)c1, COc1cc(C(=O)Nc2nc3ccccc3[nH]2)ccc1OCC(=O)Nc1cccc(C(F)(F)F)c1, O=C(NCC1CC1)C1CCN(C(c2ccccc2)c2ccc(Cl)c(Cl)c2)CC1 (stereo not drawn), CN1CCN(CCCN(Cc2cccc(-c3cccc(CNCCc4ccccc4)c3)c2)C(=O)Nc2ccccc2)CC1, O=C(Nc1ccc(F)c(C(F)(F)F)c1)N[C@H]1CCN(CCCCCNC(=O)[C@@H]2C[C@H]2c2ccc(Cl)c(Cl)c2)C1, CC(Cc1ccc(OCc2ccccc2)cc1)Nc1nc2ccccc2c(=O)[nH]1 (stereo not drawn), CCCCCCP(=O)(COc1ccc(CCN(CC(O)COc2cccc3[nH]c(C(N)=O)cc23)CC(O)COc2cccc3[nH]c(C(N)=O)cc23)cc1)OCCCC (stereo not drawn), Cc1cc(N[C@@H](CC(C)C)C(=O)NCCOc2ccccc2)nc(Nc2ccccc2)n1, Cc1cccc2[nH]c(-c3cccc(-c4cccc(CNCc5cccc(N)c5)c4)c3)nc12, Cc1ccc(-n2[nH]c(C)c(N=Nc3cccc(-c4cccc(NC(=O)OC(C)(C)C)c4)c3O)c2=O)cc1C, O=C(Nc1ccc(NC2=NCCN2)cc1)Nc1ccc(NC2=NCCN2)cc1, CCn1c(-c2nonc2N)nc2cnc(Oc3cccc(NC(=O)c4ccc(OCCN5CCCC5)cc4)c3)cc21, CC[C@H](C)CNC(=O)c1cncc(-c2cccc(CNCCCc3ccccc3)c2)c1, COc1ccc(-c2cccc(NC(=O)c3cccc(Cl)c3)c2)cc1CN1CCCN(C)CC1, Cc1cccc2[nH]cc(C3CCN(CCC4CCN(C(=O)/C=C/c5ccc(Cl)c(Cl)c5)CC4)CC3)c12, Cc1ccc(-c2noc(COc3ccccc3C(=O)NC3CCCC3)n2)cc1, COc1ccc(NC(=O)[C@H](Cc2ccccc2)Nc2cc(C)nc(NCc3ccccc3C)n2)cc1, CC1CCCN1Cc1cccc(-c2ccc(C(=O)NCCOc3ccccc3)s2)c1 (stereo not drawn), COc1ccc(-c2cccc(NC(=O)c3ccc(Cl)cc3)c2)cc1CN1CCNCC1, CC(C)(C)Cn1cc(-c2ccc(C(=O)NCCc3ccc(S(C)(=O)=O)cc3)cc2)c(N)n1 (tested in a mixture with another compound), CCCC[C@@H](C(=O)NCCc1ccc(Cl)cc1)N1C(=O)CCC1C(=O)Nc1ccc(Cl)c(Cl)c1 (stereo partly drawn), COc1ccc(-c2csc(NC(=O)CCC(=O)O)n2)cc1OC, CCN(CC)CCOc1ccc(C(O)(C#CC(O)(c2ccc(C)cc2)c2ccc(OCCN(CC)CC)cc2)c2ccc(C)cc2)cc1 (stereo not drawn), COCc1nc(-c2ccccc2)nc(N2CCN(C(=O)NC(C)C)CC2)c1Cc1ccccc1F, CN(C)c1ccc(-c2csc(C(=O)NCC3CCN(CCC(C)(C)C)C3)c2)cc1 (stereo not drawn), N#Cc1ccc(-c2cnc3ccc(NCc4ccc(S(N)(=O)=O)cc4)nn23)cc1, O=C(N[C@@H]1C[C@H]1c1ccccc1)N(CCCn1ccnc1)Cc1csc(-c2ccc(CNCc3ccccc3)cc2)n1, Cc1nnc2c(NC(=O)/C=C/c3ccc(OC(F)(F)F)cc3)cc3cc(Cl)ccc3n12, CCn1c(C(C)C)cc2c3c(N)nc(N)nc3ccc21, Cc1cccc2[nH]c(-c3ccc(-c4ccc(NC(=O)Nc5ccc(Cl)cc5)cc4)s3)nc12, CCCCN1CCN(CCCCNc2c3ccccc3nc3ccccc23)CC1, NC(=NCCCCC1CCCCC1)c1cccc(C(N)=NCCCCC2CCCCC2)n1, O=C1OC(c2ccccc2)(c2ccccc2)CN1CC1CCN(Cc2ccc(O)c(Cl)c2)CC1, CCn1c(Sc2ccc(C#N)c([N+](=O)[O-])c2)nnc1-c1cccc(Cl)c1

Target: Calcium-dependent protein kinase 4 (Plasmodium falciparum (isolate 3D7)) (UniProt Q8IBS5)
Sequence (Q8IBS5 whole entry, looked up): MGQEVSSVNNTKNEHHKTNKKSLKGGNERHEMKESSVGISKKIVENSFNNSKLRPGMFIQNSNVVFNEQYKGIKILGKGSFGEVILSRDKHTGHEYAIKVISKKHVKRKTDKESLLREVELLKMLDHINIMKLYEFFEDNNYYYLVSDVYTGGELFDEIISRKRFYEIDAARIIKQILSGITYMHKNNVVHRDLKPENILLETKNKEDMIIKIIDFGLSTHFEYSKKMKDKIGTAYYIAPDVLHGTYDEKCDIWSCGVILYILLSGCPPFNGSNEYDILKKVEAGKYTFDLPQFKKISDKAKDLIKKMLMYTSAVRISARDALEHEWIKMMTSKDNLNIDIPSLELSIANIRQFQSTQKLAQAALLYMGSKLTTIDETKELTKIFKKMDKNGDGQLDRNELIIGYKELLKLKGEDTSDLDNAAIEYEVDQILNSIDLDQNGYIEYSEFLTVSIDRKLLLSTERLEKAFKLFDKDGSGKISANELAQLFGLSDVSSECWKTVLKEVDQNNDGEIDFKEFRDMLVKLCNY
Test: PfCDPK4 kinase inhibitors, biochemical, TCAMS library (AID 1159588; cut-off not given, nearly all actives have IC50 up to about 0.91 µM)
Conditions: recombinant PfCDPK4, Kinase-Glo ATP depletion luminescence

outcome, inactive:
CC(C)c1ccc(CN(C)CCCCNC(=O)c2ccc(NC(=O)c3ccc(Cl)cc3)cc2)cc1, CC(C)n1c(C2CCN(CC3CCN(C(=O)/C=C/c4ccc(Cl)c(Cl)c4)CC3)CC2)nc2ccccc21, Cn1nc(C(F)(F)F)c(-c2ccc(F)cc2)c1NC(=O)Nc1ccc(F)cc1F, COc1cccc2sc(N3CCN(C(=O)c4ccc([N+](=O)[O-])o4)CC3)nc12, COc1ccc2nccc(NC(=O)CNCc3ccc(-c4ccccc4)cc3)c2c1, O=C(Nc1ccc(Cn2ncc(N3CCCNCC3)c(Cl)c2=O)cc1)Nc1cc(Cl)cc(Cl)c1, COc1cc(C(=O)Nc2nc3ccccc3[nH]2)ccc1OCC(=O)Nc1cccc(C(F)(F)F)c1, O=C(NCC1CC1)C1CCN(C(c2ccccc2)c2ccc(Cl)c(Cl)c2)CC1 (stereo not drawn), CN1CCN(CCCN(Cc2cccc(-c3cccc(CNCCc4ccccc4)c3)c2)C(=O)Nc2ccccc2)CC1, O=C(Nc1ccc(F)c(C(F)(F)F)c1)N[C@H]1CCN(CCCCCNC(=O)[C@@H]2C[C@H]2c2ccc(Cl)c(Cl)c2)C1, CC(Cc1ccc(OCc2ccccc2)cc1)Nc1nc2ccccc2c(=O)[nH]1 (stereo not drawn), CCCCCCP(=O)(COc1ccc(CCN(CC(O)COc2cccc3[nH]c(C(N)=O)cc23)CC(O)COc2cccc3[nH]c(C(N)=O)cc23)cc1)OCCCC (stereo not drawn), Cc1cc(N[C@@H](CC(C)C)C(=O)NCCOc2ccccc2)nc(Nc2ccccc2)n1, Cc1cccc2[nH]c(-c3cccc(-c4cccc(CNCc5cccc(N)c5)c4)c3)nc12, Cc1ccc(-n2[nH]c(C)c(N=Nc3cccc(-c4cccc(NC(=O)OC(C)(C)C)c4)c3O)c2=O)cc1C, O=C(Nc1ccc(NC2=NCCN2)cc1)Nc1ccc(NC2=NCCN2)cc1, CCn1c(-c2nonc2N)nc2cnc(Oc3cccc(NC(=O)c4ccc(OCCN5CCCC5)cc4)c3)cc21, CC[C@H](C)CNC(=O)c1cncc(-c2cccc(CNCCCc3ccccc3)c2)c1, COc1ccc(-c2cccc(NC(=O)c3cccc(Cl)c3)c2)cc1CN1CCCN(C)CC1, Cc1cccc2[nH]cc(C3CCN(CCC4CCN(C(=O)/C=C/c5ccc(Cl)c(Cl)c5)CC4)CC3)c12, Cc1ccc(-c2noc(COc3ccccc3C(=O)NC3CCCC3)n2)cc1, COc1ccc(NC(=O)[C@H](Cc2ccccc2)Nc2cc(C)nc(NCc3ccccc3C)n2)cc1, CC1CCCN1Cc1cccc(-c2ccc(C(=O)NCCOc3ccccc3)s2)c1 (stereo not drawn), COc1ccc(-c2cccc(NC(=O)c3ccc(Cl)cc3)c2)cc1CN1CCNCC1, CC(C)(C)Cn1cc(-c2ccc(C(=O)NCCc3ccc(S(C)(=O)=O)cc3)cc2)c(N)n1 (tested in a mixture with another compound), CCCC[C@@H](C(=O)NCCc1ccc(Cl)cc1)N1C(=O)CCC1C(=O)Nc1ccc(Cl)c(Cl)c1 (stereo partly drawn), COc1ccc(-c2csc(NC(=O)CCC(=O)O)n2)cc1OC, CCN(CC)CCOc1ccc(C(O)(C#CC(O)(c2ccc(C)cc2)c2ccc(OCCN(CC)CC)cc2)c2ccc(C)cc2)cc1 (stereo not drawn), COCc1nc(-c2ccccc2)nc(N2CCN(C(=O)NC(C)C)CC2)c1Cc1ccccc1F, CN(C)c1ccc(-c2csc(C(=O)NCC3CCN(CCC(C)(C)C)C3)c2)cc1 (stereo not drawn), N#Cc1ccc(-c2cnc3ccc(NCc4ccc(S(N)(=O)=O)cc4)nn23)cc1, O=C(N[C@@H]1C[C@H]1c1ccccc1)N(CCCn1ccnc1)Cc1csc(-c2ccc(CNCc3ccccc3)cc2)n1, Cc1nnc2c(NC(=O)/C=C/c3ccc(OC(F)(F)F)cc3)cc3cc(Cl)ccc3n12, CCn1c(C(C)C)cc2c3c(N)nc(N)nc3ccc21, Cc1cccc2[nH]c(-c3ccc(-c4ccc(NC(=O)Nc5ccc(Cl)cc5)cc4)s3)nc12, CCCCN1CCN(CCCCNc2c3ccccc3nc3ccccc23)CC1, NC(=NCCCCC1CCCCC1)c1cccc(C(N)=NCCCCC2CCCCC2)n1, O=C1OC(c2ccccc2)(c2ccccc2)CN1CC1CCN(Cc2ccc(O)c(Cl)c2)CC1, CCn1c(Sc2ccc(C#N)c([N+](=O)[O-])c2)nnc1-c1cccc(Cl)c1

Source: PubChem BioAssay
